Screening results deposited in PubChem by several laboratories.
PriA SSB inh = blocks PriA binding to SSB C-terminal tail. AlphaScreen SSBct-PriA binding, biotinylated peptide. inhibition, % at 33 µM. actives 0.6% (n = 430,000). AID 1272365; in the data active means inhibition mostly above about 37%, no sharp cut-off; inactive means mostly below about 20%;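 further: plate controls were negative control peptide for no effect and reference peptide for full effect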
3CLpro inhibitor = SARS-CoV 3CLpro protease inhibition; P0C6X7; recombinant SARS-CoV 3CLpro, quenched FRET peptide cleavage; inhibition, % at 6 µM; actives 0.14% (n = 290,000); AID 1706; in the data active means inhibition above about 12%
DUSP3 inh = inhibitors of human VHR1 phosphatase (DUSP3) | P51452 | recombinant VHR phosphatase, pNPP absorbance | inhibition, % at 13.3 µM | actives 0.52% (n = 290,000); in the data active means inhibition above about 50%
Target sequence (P51452 whole entry, looked up): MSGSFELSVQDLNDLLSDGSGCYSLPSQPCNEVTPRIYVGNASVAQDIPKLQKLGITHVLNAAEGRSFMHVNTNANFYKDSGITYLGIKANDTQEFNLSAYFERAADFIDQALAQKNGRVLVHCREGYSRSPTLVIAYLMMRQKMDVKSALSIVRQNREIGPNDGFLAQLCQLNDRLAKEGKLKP
CCHF vOTU inh = CCHFV vOTU protease inhibition. Pep-AMC fluorescence. inhibition, % at 11.5 µM. actives 0.55% (n = 370,000); in the data active means inhibition above about 30%; further: 0% = vehicle wells with enzyme and 100% = no enzyme wells
RecA splice inh = inhibitors of M. tuberculosis RecA intein splicing; P9WHJ3; cell-free RecA intein splicing, fluorescence; inhibition, % (concentration not given with the values); actives 0.75% (n = 290,000); AID 2221; in the data active means inhibition above about 30%;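 further: 0% = vehicle wells and 100% = reference inhibitor control wells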
Active calls of the source: *; · = not tested or not shown; ! = repeats disagree. Hits are enriched below; roughly 1.7% of the tested compounds scored in any of these assays.

SMILES	PriA SSB inh	3CLpro inhibitor	DUSP3 inh	CCHF vOTU inh	RecA splice inh
O=C(Nc1ccc2c(c1)OCO2)N1CCn2cccc2[C@H]1c1ccc(F)c(F)c1	33*	·	·	·	·
Cc1cc(=O)[nH]c(-n2nc(-c3cccs3)cc2N)n1	-1	·	·	·	·
N#Cc1nc(-c2ccccc2Cl)oc1N1CCOCC1	4	-3	-16	-21	3
Cc1cncnc1N1CCN(C(=O)NCCCc2ccccc2)CC1	-5	·	·	·	·
O=C(Nc1ccc(N2CCOCC2)cc1)c1ccc(OCc2ccc3ccccc3n2)cc1	-15	·	·	·	·
CCOc1ccc(S(=O)(=O)N2CCc3ccccc3C2)cc1	-29	-3	23	-3	3
COc1ccc(N(C(=O)COc2cccc(C)c2)S(=O)(=O)c2ccc(C)cc2)cc1	-6	3	18	0	52*
COc1cc(NS(=O)(=O)c2ccc(NC(=O)/C(=C/c3ccccc3Cl)NC(=O)c3ccccc3)cc2)nc(OC)n1	-3	5	8	13	4
CC[C@@H]1C=C(C(=O)O)[C@H](c2ccc(C)cc2)N1S(=O)(=O)c1ccc(C)cc1	-7	·	·	-1	·
COc1ccc(/C=C/C(=O)Nc2ccccc2C(F)(F)F)cc1	-13	3	14	-10	1
COc1ccc2nc(SCC(=O)NN)cc(C)c2c1	-22	-1	14	0	42*
CC(C)Oc1ccc(C(=O)Nc2ccc(Br)c(C(=O)c3ccccc3Cl)c2)cc1	-13	·	·	·	·
COc1ncc(NC(=O)c2c(F)cccc2F)cn1	-6	·	·	·	·
O=C(CSc1ccc2nnc(-c3ccccn3)n2n1)NCc1ccco1	82*	-3	12	10	2
Cc1ccc(OCc2ccc(-c3nc(C#N)c(NCCCn4ccnc4)o3)o2)cc1	60*!	·	·	·	·
Cc1cc(SCC(=O)N2CCN(c3ccccc3F)CC2)nc(-c2ccc(C(F)(F)F)cc2)n1	-27	·	·	·	·
Cc1cc(C)c(C)c(S(=O)(=O)NCc2ccc(C(=O)Nc3cccnc3)cc2)c1C	5	·	·	·	·
O=C(Oc1c(CN2CCOCC2)cc(Cl)c2cccnc12)c1cccc([N+](=O)[O-])c1	105*	·	·	·	·
C#CCONC(=O)c1cc(OCC(F)(F)F)ccc1OCC(F)(F)F	-7	2	53*	9	-2
CC1(C)CC(NS(=O)(=O)c2ccc(Cl)cc2)CC(C)(C)N1	-8	1	54*	-5	-4
O=C(NCCc1ccccc1)C1CCCN1C(=O)Nc1ccc(Cl)cc1 (centres undefined)	2	3	53*	-8	1
O=C(COc1ccccc1)N=C1SC2CS(=O)(=O)CC2N1c1ccc(F)cc1 (centres undefined)	-10	-10	54*	-5	-3
COc1ccc(OCc2nc(C#N)c(N3CCCCCC3)o2)cc1	102*	·	·	·	·
CNCC(O)CN(c1ccccc1)c1ccccc1 (centres undefined)	-2	-3	20	11	40*
CC(C)c1ccc(Cc2cnc(NC(=O)C3=NCCN3)s2)cc1	-7	·	·	·	·
SMILES	PriA SSB inh	3CLpro inhibitor	DUSP3 inh	CCHF vOTU inh	RecA splice inh
Cc1cc(OC2CN(C(=O)CN3C(=O)CCC3=O)C2)cc(=O)o1	1	·	·	·	·
O=C(O)c1ccccc1NS(=O)(=O)c1ccc(NN=Cc2ccc(F)cc2)c([N+](=O)[O-])c1	-4	·	·	·	·
O=c1c2ccccc2nc(/C=C/c2cccnc2)n1CCc1ccccc1	10	6	14	9	43*
COc1ccc(NC(=O)Nc2cccc(-c3ccc(N4CCOCC4)nn3)c2)cc1OC	-5	·	·	·	·
CCOc1cccc(C(c2c(C)n(C)n(-c3ccccc3)c2=O)c2c(C)n(C)n(-c3ccccc3)c2=O)c1OC	-6	-2	·	-4	-1
COc1cccc(CSc2nc(CC(=O)Nc3c(C)cc(C)cc3C)cc(=O)[nH]2)c1	-16	·	·	·	·
COC1=C(Br)C(=O)c2ncccc2C1=O	41*	·	·	101*	·
COCCCNC(=O)C1CC(=O)N(C2CCCCC2)C1 (centres undefined)	-16	·	·	·	·
Cc1cc(NC(=O)C2CCN(c3cc(-n4cncn4)ncn3)CC2)n(-c2ccccc2)n1	-14	·	·	·	·
O=[N+]([O-])c1cc(C(F)(F)F)ccc1NC1CCN(Cc2ccccc2)CC1	33	-3	21	-2	5
C=CCn1c(NC(=O)c2ccco2)c(S(=O)(=O)c2ccccc2)c2nc3ccccc3nc21	·	·	-3	·	·
O=C(Nc1nnc(-c2ccccc2)o1)C1CC(=O)N(c2ccccc2)C1 (centres undefined)	44*!	·	·	·	·
O=c1c2ccccc2nc2n1CCC2	-8	6	42	13	51*
CCC1=NNc2cccc3c(OC)ccc1c23	·	-2	54*	·	24
COc1ccc(-c2cc(C(F)(F)F)c3c(N)c(C(=O)NCCSC)sc3n2)cc1	-13	1	54*	14	-35
